Hit rate of the full screen: of about 89,000 compounds, about 440 (0.49%) were called active. Many of the other results were omitted from the sample, so actives are more common in it than they were. Values without a mark were called inactive.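 How the source made its calls: active means inhibition above the mean inhibition across all screened compounds plus 3 SD (cut at about 11% in these data); inactive means the rest.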
Each compound was assayed against RNA-editing ligase 1, mitochondrial (Trypanosoma brucei brucei) (UniProt P86926) (assay: TbREL1 RNA ligase inhibitors, primary screen, biochemical, FRET fluorescence (AID 1117264;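 further: 0% = plate median of test wells and 100% = NSC42067 control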)). Conditions: TbREL1 RNA ligation, at 9.66 µM, active compounds read high.
Chain of RNA-editing ligase 1, mitochondrial (Trypanosoma brucei brucei) (P86926 whole entry, looked up): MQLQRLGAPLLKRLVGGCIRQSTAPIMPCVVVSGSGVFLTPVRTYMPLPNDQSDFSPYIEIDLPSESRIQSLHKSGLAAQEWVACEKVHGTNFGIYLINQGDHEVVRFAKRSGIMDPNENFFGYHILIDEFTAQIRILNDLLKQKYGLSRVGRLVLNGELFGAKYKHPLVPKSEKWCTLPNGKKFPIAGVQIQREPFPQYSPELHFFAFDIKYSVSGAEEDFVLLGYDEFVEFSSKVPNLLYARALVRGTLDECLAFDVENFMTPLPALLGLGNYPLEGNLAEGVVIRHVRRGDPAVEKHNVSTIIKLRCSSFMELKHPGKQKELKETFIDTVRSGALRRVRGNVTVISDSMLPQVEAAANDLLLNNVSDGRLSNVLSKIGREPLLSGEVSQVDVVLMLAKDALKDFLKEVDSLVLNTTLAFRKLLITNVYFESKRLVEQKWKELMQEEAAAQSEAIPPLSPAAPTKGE

Row | Structure (SMILES) | inhibition
1 | COc1cccc(NC(=O)CN(C)C(=O)CSCc2nc3scc(-c4cccs4)c3c(=O)[nH]2)c1 | -0.31%
2 | CN1CCN(/N=C2/C(=O)Nc3ccc([N+](=O)[O-])cc32)CC1 | 11.2% (active)
3 | COC(=O)[C@@]12CCCCC=C1N(CCc1ccc(Cl)cc1)C(=O)[C@H]2CC(=O)NCc1ccc(OC)c(OC)c1 | -3.3%
4 | COc1cccc(CNC(=O)COC(=O)CN2C(=O)NC3(CCCCC3C)C2=O)c1 (stereo not drawn) | 1.52%
5 | CCOC(=O)C1CCN(CC(=O)Nc2ccc(OC)c(S(=O)(=O)N3CCCCC3)c2)CC1 | 2.37%
6 | COc1cc(/C=C/C(=O)n2cnc3ccccc32)cc(OC)c1OC | 12% (active)
7 | CCC(C)C(N=C1NS(=O)(=O)c2ccccc21)C(=O)N1CCC(C)CC1 (stereo not drawn) | -0.06%
8 | CN(CC(=O)Nc1ccccc1[N+](=O)[O-])Cc1ccc(Br)cc1 | 1.93%
9 | CCOC(=O)c1ccc(NC(=S)N2CCCC2)cc1 | -1.43%
10 | Cc1ccc(NC(=O)Cn2cccc2C2=NC(c3ccccc3)CO2)c(C)c1 (stereo not drawn) | -0.96%
11 | Cc1ccc(NC(=O)C(C)Sc2nnc(C3CC3)n2C2CC2)cc1S(=O)(=O)N1CCOCC1 (stereo not drawn) | 5.95%
12 | COc1ccccc1NC(=S)N1CCC(NC(=O)C23CC4CC(CC(C4)C2)C3)CC1 | -2.86%
13 | O=C(Nc1ccccc1N1CCN(C(=O)c2ccccc2)CC1)c1ccco1 | -1.42%
14 | Cc1sc2ncn(CC(=O)NCCN(C)C)c(=O)c2c1S(=O)(=O)N1CCC(C)CC1 | -1.59%
15 | O=C(Nc1ccc(N2CCN(C(=O)c3ccccc3)CC2)c(Cl)c1)c1ncn[nH]1 | -4.97%
16 | COc1ccc([N+](=O)[O-])cc1N(CC(=O)Nc1ccccc1C(=O)N1CCOCC1)S(C)(=O)=O | -1.27%
17 | CC1CCN(S(=O)(=O)c2ccc3[nH]c(=O)ccc3c2)CC1 | 2.13%
18 | O=C(Nc1cccc(F)c1)NC1CCCCCCC1 | 12% (active)
19 | CN(CC(=O)Nc1c(Cl)cccc1Cl)C(=O)c1ccncc1 | -0.71%
20 | COc1ccccc1-n1cnc2cc(NS(=O)(=O)c3ccccc3)ccc21 | 0.63%
21 | O=C(NC1CCC(O)CC1)c1ccccc1OCc1ccc(F)cc1 (stereo not drawn) | -4.15%
22 | CCOC(=O)[C@H]1[C@H]2COc3ccc(Cl)cc3[C@@H]2N2C(=O)c3cc(C)ccc3NC(=O)[C@@]12C | -1.49%
23 | CCOC(=O)C1C(c2ccc(O)cc2)NC(=O)NC1(O)C(F)(F)F (stereo not drawn) | -0.27%
24 | CCOC(=O)N1CCN(Cc2nc(Cc3cccc(C(F)(F)F)c3)no2)CC1 | 1.05%
25 | Cc1cccc(C)c1NC(=O)C(c1cccc(F)c1)N1CCN(C)CC1 (stereo not drawn) | -2.52%
26 | COc1cc(/C=C/C(=O)OCC(=O)NC2CC2)cc(OC)c1OC | 8.18%
27 | O=C(CSc1nc(O)c(Cc2ccccc2)c(=O)[nH]1)Nc1nc2c(s1)CCCC2 | -3.09%

Row | Structure (SMILES) | inhibition
28 | O=C(OCC(=O)N1CCCC1)c1ccc(Cl)nc1 | 4.11%
29 | COC(=O)C1=C(C)N(Cc2cccc(C(F)(F)F)c2)C(=NCc2cccc(C(F)(F)F)c2)NC1c1ccccc1C(F)(F)F (stereo not drawn) | 17.6% (active)
30 | COc1ccc(CCNC(=O)CSc2nc3[nH]ncc3c(=O)n2-c2cccc(C(F)(F)F)c2)cc1OC | -1.55%
31 | Cn1ccnc1SCC(=O)Nc1ccc2c(c1)OCCO2 | 2.46%
32 | O=C(N/N=C/c1cccc([N+](=O)[O-])c1)c1ccncc1 | 7.99%
33 | CCCCCn1c(=O)[nH]c2cc(C(=O)NCCCN3CCCCC3C)ccc2c1=O (stereo not drawn) | 11.5% (active)
34 | Cc1ccc(S(=O)(=O)N(C)C)cc1NC(=O)COC(=O)c1c(C)noc1C | -2.07%
35 | CCCCN(C1CCS(=O)(=O)C1)S(=O)(=O)c1ccc(C(C)C)cc1 (stereo not drawn) | 0.44%
36 | CC(=O)N(CN1C(=O)C2C3C=CC(C3)C2C1=O)c1cccc(Cl)c1 (stereo not drawn) | -2.46%
37 | Cc1nnsc1C(=O)Nc1cccc(Cl)c1C | 11.4% (active)
38 | Cc1cccc(NC(=O)CN2CCN(CC(=O)NCC3(N4CCCCC4)CCCCC3)CC2)c1C | -4.34%
39 | O=C(CSc1nc2ccccc2nc1N1CCCCC1)N1CCN(S(=O)(=O)c2cccc([N+](=O)[O-])c2)CC1 | -1.26%
40 | COC(=O)C1=C(C)N(Cc2ccc(F)cc2)C(=S)NC1c1cccc(Cl)c1 (stereo not drawn) | -6.48%
41 | O=C(CSc1nnc(COc2ccccc2)n1Cc1ccco1)c1ccc2ccccc2c1 | 2.5%
42 | COC(=O)[C@@]12CCCCC3=C1N(CCC3)C(=O)[C@H]2CC(=O)NCc1cccc2ccccc12 | -3.03%
43 | CC1CCN(C(=O)COC(=O)c2cc(S(=O)(=O)N3CCOCC3)ccc2Cl)CC1 | -2.18%
44 | O=C(Nc1n[nH]c(C(F)(F)F)n1)c1cccs1 | 0.59%
45 | Cc1cc(NC(=O)CN2C(=O)NC(C)(CCc3ccccc3)C2=O)no1 (stereo not drawn) | 0.2%
46 | COc1ccc(NC(=O)CN(C)C(=O)CNC(=O)C2CCCCC2)cc1 | -1.04%
47 | COc1ccccc1/C=C/C(=O)OCC(=O)NC1CCCCCC1 | 1.81%
48 | O=C(O)COCC(=O)NCc1csc2ccc(Cl)cc12 | 2.32%
49 | CCc1ccc(CN2C(=O)c3ccccc3C2C(=O)NCC2CCCO2)cc1 (stereo not drawn) | -0.89%
50 | O=C(Oc1cccc(NC2=NS(=O)(=O)c3ccccc32)c1)c1ccncc1 | 0.38%
51 | CC(C)Cn1c(N)c(C(=O)NCc2cccs2)c2nc3ccccc3nc21 | 44% (active)
52 | Cc1cc(NC(=O)C(C)N2C(=O)c3ccccc3S2(=O)=O)no1 (stereo not drawn) | 3.27%
53 | COc1ccc(N2C(=O)c3ccccc3NC2c2ccc(OC)c(CN3CCOCC3)c2)cc1 (stereo not drawn) | 0.23%

Reference: PubChem BioAssay AID1117264 (The Scripps Research Institute Molecular Screening Center, 2014)
